# Positions count from the first letter of the chain named.
# Key:
# Experiment in all cases: yeast three-hybrid, YBZ-1, SC-Leu-His + 0.5 mM 3-AT, 4 days
# Conditions in all cases: tags: N-Gal4 AD-HA kept; label: inside an RPR1-promoter hybrid RNA with tandem MS2 sites; ssRNA
# PUM1 PUF domain R5-RQG = PUM1 PUF domain R5-RQG (Homo sapiens, UniProt Q14671 828-1176, C1007R;R1008Q;Q1011G)
# Method in brief: (§1)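 Matching RNA elements and Pumilio-1 PUF domain libraries, randomized at the three base-contacting residues of every repeat, were co-expressed from a centromeric plasmid in strain YBZ-1 (LexA–MS2 coat fusion, HIS3 reporter). The repeat regions were PCR-amplified and Illumina-sequenced from cells grown four days on SC-Leu (input) or SC-Leu-His + 0.5 mM 3-AT (selection). The interaction score is the log change in variant frequency from input to selection. It is computed in log2, with a pseudocount of 1 for absent variants.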
# PUM1 PUF domain R5-RCC = PUM1 PUF domain R5-RCC (Homo sapiens, UniProt Q14671 828-1176, C1007R;R1008C;Q1011C)
# Method in brief: as §1
# PUM1 PUF domain R1-KIL = PUM1 PUF domain R1-KIL (Homo sapiens, UniProt Q14671 828-1176, S863K;R864I;Q867L)
# Method in brief: as §1
# PUM1 PUF domain R6-HHS = target: T1, PUM1 PUF domain R6-HHS (Homo sapiens, UniProt Q14671 828-1176, N1043H;Y1044H;Q1047S)
# T1 sequence: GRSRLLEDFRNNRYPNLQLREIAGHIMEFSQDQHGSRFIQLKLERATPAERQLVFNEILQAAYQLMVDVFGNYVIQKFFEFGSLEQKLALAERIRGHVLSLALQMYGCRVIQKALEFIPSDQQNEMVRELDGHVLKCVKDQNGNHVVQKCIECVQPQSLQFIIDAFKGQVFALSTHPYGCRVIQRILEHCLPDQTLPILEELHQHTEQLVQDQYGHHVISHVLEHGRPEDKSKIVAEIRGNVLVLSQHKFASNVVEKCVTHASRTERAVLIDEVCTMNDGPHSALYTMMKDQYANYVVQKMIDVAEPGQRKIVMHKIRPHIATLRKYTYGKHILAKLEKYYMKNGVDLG
# Method in brief: as §1
# PUM1 PUF domain R6-NFW = target: T2, PUM1 PUF domain R6-NFW (Homo sapiens, UniProt Q14671 828-1176, Y1044F;Q1047W)
# T2 sequence: T1 sequence with H216N, H217F, S220W
# Method in brief: as §1
# PUM1 PUF domain R3-GFW = PUM1 PUF domain R3-GFW (Homo sapiens, UniProt Q14671 828-1176, C935G;R936F;Q939W)
# Method in brief: as §1
# PUM1 PUF domain R8-HYN = PUM1 PUF domain R8-HYN (Homo sapiens, UniProt Q14671 828-1176, N1122H;Q1126N)
# Method in brief: as §1
# PUM1 PUF domain R4-SNG = PUM1 PUF domain R4-SNG (Homo sapiens, UniProt Q14671 828-1176, N971S;H972N;Q975G)
# Method in brief: as §1
# PUM1 PUF domain R4-TPS = PUM1 PUF domain R4-TPS (Homo sapiens, UniProt Q14671 828-1176, N971T;H972P;Q975S)
# Method in brief: as §1
# PUM1 PUF domain R8-RWI = PUM1 PUF domain R8-RWI (Homo sapiens, UniProt Q14671 828-1176, N1122R;Y1123W;Q1126I)
# Method in brief: as §1
sequence,measurement,setting,value
GGCUAGAACUAGUGGAUCCCCCGGCGCCCGGCGGCUCGAGCCCGGGUAAGUGUUAAUAGUCUGCAUGCCGCCGGGCGCCAUGCCUGCAGGUCGACUCUAGAAAACAUG,binding signal,PUM1 PUF domain R5-RQG,5 log2 enrichment (interaction score)
GGCUAGAACUAGUGGAUCCCCCGGCGCCCGGCGGCUCGAGCCCGGGUAAGUGUCAAUAGUCUGCAUGCCGCCGGGCGCCAUGCCUGCAGGUCGACUCUAGAAAACAUG,binding signal,PUM1 PUF domain R5-RCC,4.34 log2 enrichment (interaction score)
same,binding signal,PUM1 PUF domain R5-RQG,5.03 log2 enrichment (interaction score)
GGCUAGAACUAGUGGAUCCCCCGGCGCCCGGCGGCUCGAGCCCGGGUAAGUGUAAAUCGUCUGCAUGCCGCCGGGCGCCAUGCCUGCAGGUCGACUCUAGAAAACAUG,binding signal,PUM1 PUF domain R1-KIL,2.59 log2 enrichment (interaction score)
GGCUAGAACUAGUGGAUCCCCCGGCGCCCGGCGGCUCGAGCCCGGGUAAGUGUAAAUAGUCUGCAUGCCGCCGGGCGCCAUGCCUGCAGGUCGACUCUAGAAAACAUG,binding signal,PUM1 PUF domain R6-HHS,4.38 log2 enrichment (interaction score)
same,binding signal,PUM1 PUF domain R6-NFW,2.25 log2 enrichment (interaction score)
same,binding signal,PUM1 PUF domain R3-GFW,5.77 log2 enrichment (interaction score)
same,binding signal,PUM1 PUF domain R8-HYN,2.92 log2 enrichment (interaction score)
same,binding signal,PUM1 PUF domain R4-SNG,1.17 log2 enrichment (interaction score)
same,binding signal,PUM1 PUF domain R4-TPS,3 log2 enrichment (interaction score)
same,binding signal,PUM1 PUF domain R5-RQG,0.8 log2 enrichment (interaction score)
GGCUAGAACUAGUGGAUCCCCCGGCGCCCGGCGGCUCGAGCCCGGGUAAGUGUAUAUAGUCUGCAUGCCGCCGGGCGCCAUGCCUGCAGGUCGACUCUAGAAAACAUG,binding signal,PUM1 PUF domain R4-SNG,3.22 log2 enrichment (interaction score)
GGCUAGAACUAGUGGAUCCCCCGGCGCCCGGCGGCUCGAGCCCGGGUAAGUGUGAAUAGUCUGCAUGCCGCCGGGCGCCAUGCCUGCAGGUCGACUCUAGAAAACAUG,binding signal,PUM1 PUF domain R5-RQG,0.9 log2 enrichment (interaction score)
GGCUAGAACUAGUGGAUCCCCCGGCGCCCGGCGGCUCGAGCCCGGGUAAGUGUACAUAGUCUGCAUGCCGCCGGGCGCCAUGCCUGCAGGUCGACUCUAGAAAACAUG,binding signal,PUM1 PUF domain R4-TPS,4.18 log2 enrichment (interaction score)
GGCUAGAACUAGUGGAUCCCCCGGCGCCCGGCGGCUCGAGCCCGGGUAAGCGUAAAUAGUCUGCAUGCCGCCGGGCGCCAUGCCUGCAGGUCGACUCUAGAAAACAUG,binding signal,PUM1 PUF domain R8-RWI,5.86 log2 enrichment (interaction score)

# From PMC8384837, “Expanding the binding specificity for RNA recognition by a PUF domain”
